Laboratory results reported in the supplement of paper PMC4466140.

biological target: AgAbp1; test: SPOT peptide array binding signal intensity (averaged, normalized) (arbitrary units (background-subtracted, floor 0; scale differs between SH3 domains)); higher = stronger binding of the SH3 domain to the peptide
Summary of the method: (§1)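 Spot intensities were captured after detection with anti-GST antibody, an HRP-linked anti-mouse secondary and luminol, and quantified with Genespotter. The probes were GST-fused SH3 domains from four yeast species, produced in E. coli BL21(DE3), purified on glutathione Sepharose and incubated at 10 μg/ml overnight at 4°C on cellulose-bound synthetic 15-mer peptides with cysteines replaced by serines. Binding signal is the normalized, background-subtracted spot intensity averaged over replicates, and its arbitrary units differ between domains.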

Binder	SPOT peptide array binding signal intensity
VRVKKRPLIRPLNSS	450

biological target: AgBbc1; test: as above
Summary of the method: as §1

Binder	SPOT peptide array binding signal intensity
VRVKKRPLIRPLNSS	184

biological target: AgBem1-D1; test: as above
Summary of the method: as §1

Binder	SPOT peptide array binding signal intensity
VRVKKRPLIRPLNSS	244

biological target: AgBzz1-D1; test: as above
Summary of the method: as §1

Binder	SPOT peptide array binding signal intensity
VRVKKRPLIRPLNSS	6.5

biological target: AgBzz1-D2; test: as above
Summary of the method: as §1

Binder	SPOT peptide array binding signal intensity
VRVKKRPLIRPLNSS	215

biological target: AgCyk3; test: as above
Summary of the method: as §1

Binder	SPOT peptide array binding signal intensity
VRVKKRPLIRPLNSS	6

biological target: AgFus1; test: as above
Summary of the method: as §1

Binder	SPOT peptide array binding signal intensity
VRVKKRPLIRPLNSS	223

biological target: AgHof1; test: as above
Summary of the method: as §1

Binder	SPOT peptide array binding signal intensity
VRVKKRPLIRPLNSS	48.5

biological target: AgHse1; test: as above
Summary of the method: as §1

Binder	SPOT peptide array binding signal intensity
VRVKKRPLIRPLNSS	646

biological target: AgLsb1; test: as above
Summary of the method: as §1

Binder	SPOT peptide array binding signal intensity
VRVKKRPLIRPLNSS	2.5

biological target: AgLsb4; test: as above
Summary of the method: as §1

Binder	SPOT peptide array binding signal intensity
VRVKKRPLIRPLNSS	81

biological target: AgMyo5; test: as above
Summary of the method: as §1

Binder	SPOT peptide array binding signal intensity
VRVKKRPLIRPLNSS	0.5

biological target: AgNbp2; test: as above
Summary of the method: as §1

Binder	SPOT peptide array binding signal intensity
VRVKKRPLIRPLNSS	220

biological target: AgRvs167; test: as above
Summary of the method: as §1

Binder	SPOT peptide array binding signal intensity
VRVKKRPLIRPLNSS	2.33

biological target: AgSho1; test: as above
Summary of the method: as §1

Binder	SPOT peptide array binding signal intensity
VRVKKRPLIRPLNSS	53

biological target: AgSla1-D1-D2; test: as above
Summary of the method: as §1

Binder	SPOT peptide array binding signal intensity
VRVKKRPLIRPLNSS	442

biological target: AgSla1-D3; test: as above
Summary of the method: as §1

Binder	SPOT peptide array binding signal intensity
VRVKKRPLIRPLNSS	12.8

biological target: CaAbp1-D1; test: as above
Summary of the method: as §1

Binder	SPOT peptide array binding signal intensity
VRVKKRPLIRPLNSS	1520

biological target: CaAbp1-D2; test: as above
Summary of the method: as §1

Binder	SPOT peptide array binding signal intensity
VRVKKRPLIRPLNSS	1190

biological target: CaBbc1; test: as above
Summary of the method: as §1

Binder	SPOT peptide array binding signal intensity
VRVKKRPLIRPLNSS	278

biological target: CaBem1-D1; test: as above
Summary of the method: as §1

Binder	SPOT peptide array binding signal intensity
VRVKKRPLIRPLNSS	378

biological target: CaBzz1-D1; test: as above
Summary of the method: as §1

Binder	SPOT peptide array binding signal intensity
VRVKKRPLIRPLNSS	153

biological target: CaBzz1-D2; test: as above
Summary of the method: as §1

Binder	SPOT peptide array binding signal intensity
VRVKKRPLIRPLNSS	101

biological target: CaCyk3; test: as above
Summary of the method: as §1

Binder	SPOT peptide array binding signal intensity
VRVKKRPLIRPLNSS	132

biological target: CaFus1; test: as above
Summary of the method: as §1

Binder	SPOT peptide array binding signal intensity
VRVKKRPLIRPLNSS	381

biological target: CaHof1; test: as above
Summary of the method: as §1

Binder	SPOT peptide array binding signal intensity
VRVKKRPLIRPLNSS	1

biological target: CaHse1; test: as above
Summary of the method: as §1

Binder	SPOT peptide array binding signal intensity
VRVKKRPLIRPLNSS	15

biological target: CaLsb1; test: as above
Summary of the method: as §1

Binder	SPOT peptide array binding signal intensity
VRVKKRPLIRPLNSS	2

biological target: CaLsb4; test: as above
Summary of the method: as §1

Binder	SPOT peptide array binding signal intensity
VRVKKRPLIRPLNSS	104

biological target: CaMyo5; test: as above
Summary of the method: as §1

Binder	SPOT peptide array binding signal intensity
VRVKKRPLIRPLNSS	1.5

biological target: CaNbp2; test: as above
Summary of the method: as §1

Binder	SPOT peptide array binding signal intensity
VRVKKRPLIRPLNSS	311

biological target: CaRvs167; test: as above
Summary of the method: as §1

Binder	SPOT peptide array binding signal intensity
VRVKKRPLIRPLNSS	8.5

biological target: CaRvs167-3; test: as above
Summary of the method: as §1

Binder	SPOT peptide array binding signal intensity
VRVKKRPLIRPLNSS	183

biological target: CaSho1; test: as above
Summary of the method: as §1

Binder	SPOT peptide array binding signal intensity
VRVKKRPLIRPLNSS	370

biological target: CaSla1-D1-D2; test: as above
Summary of the method: as §1

Binder	SPOT peptide array binding signal intensity
VRVKKRPLIRPLNSS	534

biological target: CaSla1-D3; test: as above
Summary of the method: as §1

Binder	SPOT peptide array binding signal intensity
VRVKKRPLIRPLNSS	0.25

biological target: ScAbp1; test: as above
Summary of the method: as §1

Binder	SPOT peptide array binding signal intensity
VRVKKRPLIRPLNSS	138
